Screens as filed in PubChem BioAssay.
GPR151 activ – activators of human GPR151, primary screen, cell-based, PathHunter beta-arrestin, luminescence | G-protein coupled receptor 151 (Homo sapiens), Q8TDV0 | hit rate 1% among 650,000 | AID 1508602, 2020 | PathHunter beta-arrestin GPR151 cells | activation, % at 11.2 µM; in the data active = activation above about 4.9%
MITF primary – MITF inhibitors, primary screen, biochemical, AlphaScreen, human; AlphaScreen MITF homodimerization, bead proximity signal; inhibition, % at 2.6 µM; hit rate 0.91% among 650,000; Microphthalmia-associated transcription factor (Homo sapiens), O75030; AID 1259374, 2018; in the data active = inhibition above about 50%
Target sequence (O75030 whole entry, looked up): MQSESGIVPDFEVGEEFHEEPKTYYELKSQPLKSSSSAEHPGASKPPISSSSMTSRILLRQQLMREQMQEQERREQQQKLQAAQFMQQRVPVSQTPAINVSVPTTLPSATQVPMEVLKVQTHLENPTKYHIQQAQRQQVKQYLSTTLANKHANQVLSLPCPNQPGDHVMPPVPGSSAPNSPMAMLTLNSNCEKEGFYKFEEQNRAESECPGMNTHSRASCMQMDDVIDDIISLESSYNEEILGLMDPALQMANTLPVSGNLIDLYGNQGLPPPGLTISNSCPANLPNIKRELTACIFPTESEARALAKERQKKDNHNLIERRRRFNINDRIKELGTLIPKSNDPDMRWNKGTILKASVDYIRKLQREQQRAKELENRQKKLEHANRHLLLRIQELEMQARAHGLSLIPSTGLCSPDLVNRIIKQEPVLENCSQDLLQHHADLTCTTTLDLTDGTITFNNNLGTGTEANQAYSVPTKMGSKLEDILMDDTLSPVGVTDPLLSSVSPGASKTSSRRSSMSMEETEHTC
FBW7 activator – FBW7 E3 ligase activators, primary screen, biochemical, AlphaScreen, human; AID 1259310, 2017; normalized activity (activation), % at 26.1 µM; F-box/WD repeat-containing protein 7 (Homo sapiens), Q969H0; hit rate 0.13% among 650,000; AlphaScreen FBW7–phospho-cyclin E peptide binding, activator screen; in the data active = normalized activity above about 1.9%;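 also: purified mutant Fbw7 with reduced substrate affinity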
TEAD-YAP block – TEAD-YAP interaction inhibition, primary screen, TEAD-YAP interaction inhibitor project, luminescence, HEK-TIYL cells. inhibition, % at 9.12 µM. TEAD-Gal4/YAP UAS-luciferase luminescence. hit rate 1.4% among 640,000; in the data active = inhibition above about 32%
Numbers stand for hits. Shown are actives, neighbours in structure and some others; about 3.5% of the full set was active somewhere.

For CC1CCCC(N2CCN(c3ccc([N+](=O)[O-])cc3)CC2)C1 (stereo not given) the results were GPR151 activ inactive, MITF primary inactive, FBW7 activator inactive and TEAD-YAP block inactive.
`O=C(O)CCC(C(=O)O)N1C(=O)/C(=C/c2ccccc2)SC1=S` (stereo not given) gave GPR151 activ inactive, MITF primary inactive, FBW7 activator inactive and TEAD-YAP block inactive.
`COc1ccc(CNc2c(-c3cc(OC)c(OC)c(OC)c3)nc3cnccn23)cc1` gave GPR151 activ inactive, MITF primary inactive, FBW7 activator inactive and TEAD-YAP block inactive.
O=C(c1cc(-c2ccc(Cl)cc2)on1)N1CCCCCC1 was read as GPR151 activ inactive, MITF primary inactive, FBW7 activator inactive and TEAD-YAP block inactive.
CC(C)(C)c1ccc(C(=O)Nc2ccccn2)cc1 was read as GPR151 activ inactive, MITF primary inactive, FBW7 activator inactive and TEAD-YAP block 84.
For Cn1c(=O)c2c(-c3ccc(Br)cc3)nccc2n(C)c1=O the results were GPR151 activ inactive, MITF primary inactive, FBW7 activator inactive and TEAD-YAP block inactive.
For CC(=O)Nc1nc(-c2nc3ccccc3s2)cs1 the results were GPR151 activ inactive, MITF primary inactive, FBW7 activator inactive and TEAD-YAP block 38.
`CC(=O)N(Cc1ccccc1)C1=C(N2CCCCC2)C(=O)c2ccccc2C1=O` gave GPR151 activ inactive, MITF primary inactive, FBW7 activator inactive and TEAD-YAP block inactive.
Screening CC(=O)Oc1ccc2cc(NC(=O)c3cccc(C)c3)c(=O)oc2c1 returned GPR151 activ inactive, MITF primary inactive, FBW7 activator inactive and TEAD-YAP block 38.
COc1ccc(C(=O)Nc2ccc3c(c2)OCCO3)cc1 was read as GPR151 activ inactive, MITF primary inactive, FBW7 activator inactive and TEAD-YAP block 66.
`COc1ccc(N2CC(NC(=O)NCCCO)CC2=O)cc1` (stereo not given) gave GPR151 activ inactive, MITF primary inactive, FBW7 activator inactive and TEAD-YAP block inactive.
Screening CN(C)c1ccc(/C=C(/C#N)c2ccc(C#N)cc2)cc1 returned GPR151 activ inactive, MITF primary inactive, FBW7 activator inactive and TEAD-YAP block inactive.
COC(=O)C1CCN(Cc2ccc3c(c2)CN(C(=O)c2[nH]c(C)cc2C)CCO3)CC1 was read as GPR151 activ inactive, MITF primary inactive, FBW7 activator inactive and TEAD-YAP block inactive.
`O=C1CS/C(=N/N=C/c2ccccc2)N1` gave GPR151 activ inactive, MITF primary inactive, FBW7 activator inactive and TEAD-YAP block inactive.
Screening CC(CCCC(C)(C)O)NC(=O)c1cc(COc2ccc3ncccc3c2)on1 (stereo not given) returned GPR151 activ inactive, MITF primary inactive, FBW7 activator inactive and TEAD-YAP block 33.
For O=C1N[C@@H](Cc2cnc[nH]2)C(=O)N2CCN(C(=O)NC3CCCCC3)C[C@H]12 the results were GPR151 activ inactive, MITF primary inactive, FBW7 activator inactive and TEAD-YAP block inactive.
Screening O=C(c1cc(=O)c2ccccc2o1)N1CCCC1 returned GPR151 activ inactive, MITF primary inactive, FBW7 activator inactive and TEAD-YAP block inactive.
`COc1ccc(CCNc2cc(N3CCCCC3)ccc2[N+](=O)[O-])cc1OC` gave GPR151 activ inactive, MITF primary inactive, FBW7 activator inactive and TEAD-YAP block 39.
Screening COc1cc(/C=N/n2cnnc2)ccc1OCc1cccc(C(=O)O)c1 returned GPR151 activ inactive, MITF primary inactive, FBW7 activator inactive and TEAD-YAP block 78.
O=C1N/C(=N\N=C/c2ccc3c(c2)OCO3)S/C1=C/c1ccc(O)cc1 was read as GPR151 activ inactive, MITF primary inactive, FBW7 activator inactive and TEAD-YAP block 49.
CCOc1ccc(S(=O)(=O)Nc2cc3c(C(=O)OCc4ccccc4)c(C)oc3c3ccccc23)cc1 was read as GPR151 activ inactive, MITF primary inactive, FBW7 activator inactive and TEAD-YAP block inactive.
Screening Cc1ccc(N2C(=O)c3cc(Nc4ccc5c(c4)OCO5)c([N+](=O)[O-])cc3C2=O)cc1 returned GPR151 activ inactive, MITF primary inactive, FBW7 activator inactive and TEAD-YAP block inactive.
For Cc1ccc(-c2noc(CCCCCN)n2)cc1 the results were GPR151 activ inactive, MITF primary inactive, FBW7 activator inactive and TEAD-YAP block 72.
For CC(C)(C)n1cc(-c2cnc3ccccc3n2)cn1 the results were GPR151 activ inactive, MITF primary inactive, FBW7 activator inactive and TEAD-YAP block 77.6.
CC(=O)Nc1ccc(Nc2nc(Nc3ccccn3)nc3c2ncn3-c2ccsc2)cc1 was read as GPR151 activ inactive, MITF primary inactive, FBW7 activator inactive and TEAD-YAP block 45.
Cc1cc(C)c(N2CC(c3nc4ccccc4[nH]3)CC2=O)c(C)c1 (stereo not given) was read as GPR151 activ inactive, MITF primary inactive, FBW7 activator inactive and TEAD-YAP block inactive.
N#Cc1cc2c(N)c(C(=O)Nc3ccc(F)cc3F)sc2nc1N was read as GPR151 activ inactive, MITF primary inactive, FBW7 activator inactive and TEAD-YAP block inactive.
Screening COc1ccc(C(=O)[C@@H]2[C@@H](c3cccnc3)C(C#N)(C#N)[C@H]3C=Cc4ccccc4N23)cc1 returned GPR151 activ inactive, MITF primary inactive, FBW7 activator inactive and TEAD-YAP block 58.
Screening Cc1nn(CC(=O)NCc2cccs2)c(=O)c2cc3ccsc3n12 returned GPR151 activ inactive, MITF primary inactive, FBW7 activator inactive and TEAD-YAP block inactive.
`Brc1cccc(Nc2nc3nonc3nc2NCc2ccco2)c1` gave GPR151 activ inactive, MITF primary inactive, FBW7 activator inactive and TEAD-YAP block 87.
Screening CS(=O)(=O)c1cc(Cl)ccc1CN1CCc2nc3ccncc3cc2C1 returned GPR151 activ inactive, MITF primary inactive, FBW7 activator inactive and TEAD-YAP block inactive.
Screening CCOC(=O)c1ccccc1Nc1nc(C)nc2sc(C)cc12 returned GPR151 activ inactive, MITF primary inactive, FBW7 activator inactive and TEAD-YAP block inactive.
Screening Nc1cc2c(cc1[N+](=O)[O-])OCCO2 returned GPR151 activ inactive, MITF primary inactive, FBW7 activator inactive and TEAD-YAP block inactive.
For Cc1ccccc1-c1nnc(NC(=O)C23CC4CC(CC(C4)C2)C3)s1 the results were GPR151 activ inactive, MITF primary inactive, FBW7 activator inactive and TEAD-YAP block inactive.
For Cc1cc(C)n2nc(C(=O)N/N=C/c3ccc([N+](=O)[O-])cc3)nc2n1 the results were GPR151 activ inactive, MITF primary inactive, FBW7 activator inactive and TEAD-YAP block inactive.
CS(=O)(=O)c1ccc2nc(NC(=O)C3=COCCO3)sc2c1 was read as GPR151 activ inactive, MITF primary inactive, FBW7 activator inactive and TEAD-YAP block inactive.
N=C1c2ccccc2CN1CC(=O)c1ccc(-c2ccccc2)cc1 was read as GPR151 activ inactive, MITF primary inactive, FBW7 activator inactive and TEAD-YAP block 79.6.
